Assay results reported in PubChem BioAssay (NCI).
This is part of a sample that, as a whole, favours compounds with a hit. Of some 83,000 tested, about 20% had one in any assay.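 Interpretation: 100, growth as untreated; towards 0, rising growth inhibition; 0, no net growth; 0 to -100, cell death. Compounds scoring below 10 were considered active.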 Values without a mark were called inactive. Calls of active or inactive are those of the source.

Each molecule was assayed on HL-60(TB) leukemia (assay: NCI-60 one-dose screen, 48 h (100 = growth as untreated, 0 = no growth, -100 = all killed)). Conditions: 10 µM unless noted.
In the case of COc1ccc(CN2CCCC(C(=O)c3ccc(C(F)(F)F)cc3)C2)c(O)c1 (stereo not given), the growth is reported as 17%.
Work on CCN1CCN(c2cc(C(=O)Nc3cccc(Nc4ccc5c(OC)cccc5n4)c3)cc(C(F)(F)F)c2)CC1 yielded a growth of 62.6%.
Work on CN1CCN(c2ccc3nc(/N=C/c4ccc5sc(-c6ccc([N+](=O)[O-])cc6)nc5c4)sc3c2)CC1 yielded a growth of 109%.
For COc1cccc(OCC(O)CN2CCN(c3ccccc3)CC2)c1 (stereo not given), the growth was 78.7%.
For CCOC(=O)c1sc2ccc(NCc3nc[nH]c3C)cc2c1NC(=O)c1cc(OC)c(OC)c(OC)c1, the growth was 5.99% (active).
With CCOC(=O)NNc1[nH]c(-c2ccc(OC)cc2)cc1C#N the growth was -42.4% (active).
COC1OCC(O)C(O)C1O (stereo not given) was tested, and the growth was 102%.
In the case of CC(C)c1ccc(NC(=O)Cc2ccc(Nc3ncnc4cc(-c5cnn(CCN(C)C)c5)ccc34)cc2)cc1, the growth is reported as -66.4% [30 µM] (active).
Molecule CC(C)(C)c1ccc2oc(=O)n(SC(Cl)(Cl)Cl)c2c1 has a growth of 70.2%.
For COc1cc(COC(=O)CCCCC[P+](c2ccccc2)(c2ccccc2)c2ccccc2)c(OC)c2c1OCO2, the growth was -9.81% (active).
In the case of COc1cccc(-c2nc(-c3ccc(NC(=O)OC(C)C)cc3)[nH]c2-c2ccnc(Br)c2)c1, the growth is reported as -39.9% (active).
Work on S=c1nc(-c2ccccn2)c(-c2ccccn2)n[nH]1 yielded a growth of 92.8%.
COc1cccc2c(=O)c3c(sc12)c(NCCN(C)C)nc1ccccc13 gave a growth of 15.1%.
With Nc1ncc(-c2cnn(C3CCNCC3)c2)cc1-c1nc2cc(Cl)ccc2o1 the growth was -71.3% (active).
CCN(CC)CCNc1ccc([N+](=O)[O-])c2sc3cc(Cl)ccc3c(=O)c12 showed a growth of 54.7%.
For CCn1c(SC/C(=N/O)c2ccccc2)nnc1-c1ccccc1, the growth was 103%.
For O=c1oc2ccccc2cc1-c1nn(-c2ccccc2)cc1/C=N/Nc1nc(-c2ccccc2)c(N=Nc2ccccc2)s1, the growth was 58.1%.
Work on COc1cccc(/C=C/C(=O)c2cc3c(N)c(C(=O)Nc4ccccc4C)sc3nc2C)c1 yielded a growth of 26.3%.
With O=c1c2cc(F)ccc2sc2c(N3CCNCC3)nc3ccccc3c12 the growth was -52% (active).
For Cc1ccc(-c2nc(N3CCNCC3)c3oc(-c4ccc(C)cc4)nc3n2)cc1, the growth was -69.3% (active).
Work on C=C1C(=O)O[C@H]2[C@H](O)[C@@H](C)CCC/C(C)=C/CC[C@@]3(C)O[C@@H]3C[C@@H]12 yielded a growth of 92.5%.
Molecule Cc1ccc(S(=O)(=O)c2ccccc2)cc1 has a growth of 12.8%.
O=C(NNc1ccccc1)C1CCCN1 (stereo not given) was tested, and the growth was 9.36% (active).
In the case of C[n+]1c(/C=C\C=C\N2CCCCC2)sc2ccccc21, the growth is reported as -37.3% (active).
Molecule CC(C)(C)c1cc(C(=O)N2CCC(C(=O)NCCN)CC2)cc(C(C)(C)C)c1 has a growth of 90.5%.
COc1ccc(N2CCN(Cc3cc(C(=O)/C=C/c4c[nH]c5ccccc45)ccc3O)CC2)cc1 was tested, and the growth was 99.9%.
In the case of CCCNCC(=O)Nc1ccc(C(=O)OC(C)(C)CC)cc1, the growth is reported as 89.8%.
O=C(NC1CCCCC1)C(c1cccs1)N(CCc1ccccc1)C(=O)c1ccco1 (stereo not given) showed a growth of 100%.
In the case of Clc1ccc(Nc2nc(Nc3ccc(Cl)cc3)nc(Nc3ccc(-c4cc(-c5cccc(Cl)c5)on4)cc3)n2)cc1, the growth is reported as -50% (active).
For Nc1n[nH]c2cccc(C#Cc3cccc(C(=O)Nc4cccc(C(F)(F)F)c4)c3)c12, the growth was 30.4%.
In the case of CCC1(C)OC(=O)NC1=O (stereo not given), the growth is reported as 112%.
In the case of CC(=O)c1cc2c(N)c(C(=O)Nc3cccc4ccncc34)sc2nc1C, the growth is reported as 86.2%.
For Cc1cc(O)c(C(C)C)cc1Cl, the growth was 101%.
Molecule Cc1ccc2c(c1)CC(O)CC1C(=O)N(CCO)CC(=O)N21 (stereo not given) has a growth of 96.9%.
Nc1nc(Nc2ccccc2)c(C=Nc2ccccc2)c(=O)[nH]1 was tested, and the growth was 98.9%.
For Nc1nc2ccccc2c2c(=O)c3ccc(Cl)cc3sc12, the growth was 92.1%.
CCCCCCCCCCCCCCCCNc1ccccc1 was tested, and the growth was 8.47% (active).
COc1ccc2nc3cc(Cl)ccc3c(NC(=O)CSc3ccc(Cl)cc3)c2c1 was tested, and the growth was -50.7% (active).
In the case of CCCCCCCCCCCCNC(=O)[C@H]1CSC(c2cc(Br)cs2)N1 (stereo not given in full), the growth is reported as -36.9% (active).
With CC(C)=CC(=O)OCC(=O)O[C@@H]1C[C@]2(C(C)C)O[C@@]1(C)[C@@H]1CC[C@@H](C)[C@H]1[C@@H]2OC(=O)/C=C/c1ccccc1 the growth was 85%.
